# Measured values published in publication PMC7862700, “An all-to-all approach to the identification of sequence-specific readers for epigenetic DNA modifications on cytosine”.
# What was measured:
# Test in all cases: DAPPL (digital affinity profiling via proximity ligation, sequencing); 10 mM Tris-HCl pH 7.5, 50 mM NaCl, 1 mM DTT, 4% glycerol, room temperature, 30 min; GST-TFs on glutathione beads, 16-mer random dsDNA library, 0.1% formaldehyde crosslink after washing; high values mean tight binding
# FEV = biological target: T1, FEV (Homo sapiens, UniProt Q99581 1-238); settings: protein: recombinant; tags: N-terminal GST; dsDNA, one strand shown
# T1 sequence: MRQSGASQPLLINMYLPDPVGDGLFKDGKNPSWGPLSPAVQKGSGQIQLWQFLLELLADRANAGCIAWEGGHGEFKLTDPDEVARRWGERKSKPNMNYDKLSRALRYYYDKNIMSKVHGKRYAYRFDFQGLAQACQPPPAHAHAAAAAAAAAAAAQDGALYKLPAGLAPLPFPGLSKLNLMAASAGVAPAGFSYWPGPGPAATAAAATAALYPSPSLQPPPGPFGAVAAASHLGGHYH
# In short: (§1)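 Sequencing on an Illumina NextSeq500 followed washing, crosslinking with 0.1% formaldehyde, proximity ligation (BsaI/T4 ligase, 1 h, 37 °C) and PCR amplification of pools that had been incubated for 30 min at room temperature with 200 nmole of a random double-stranded 16-mer DNA library in Tris/NaCl/DTT/glycerol buffer. Each pool held DNA-barcoded human transcription factors, expressed in yeast as GST fusions and captured on glutathione beads, plus a tag-only sample. Binding signal is a hexamer's read frequency for a factor divided by its frequency in the tag-only sample.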
# ETV5 = ETV5 (Homo sapiens, UniProt P41161 1-510); settings: protein: recombinant; tags: N-terminal GST; dsDNA, one strand shown
# Chain of ETV5 (P41161 whole entry): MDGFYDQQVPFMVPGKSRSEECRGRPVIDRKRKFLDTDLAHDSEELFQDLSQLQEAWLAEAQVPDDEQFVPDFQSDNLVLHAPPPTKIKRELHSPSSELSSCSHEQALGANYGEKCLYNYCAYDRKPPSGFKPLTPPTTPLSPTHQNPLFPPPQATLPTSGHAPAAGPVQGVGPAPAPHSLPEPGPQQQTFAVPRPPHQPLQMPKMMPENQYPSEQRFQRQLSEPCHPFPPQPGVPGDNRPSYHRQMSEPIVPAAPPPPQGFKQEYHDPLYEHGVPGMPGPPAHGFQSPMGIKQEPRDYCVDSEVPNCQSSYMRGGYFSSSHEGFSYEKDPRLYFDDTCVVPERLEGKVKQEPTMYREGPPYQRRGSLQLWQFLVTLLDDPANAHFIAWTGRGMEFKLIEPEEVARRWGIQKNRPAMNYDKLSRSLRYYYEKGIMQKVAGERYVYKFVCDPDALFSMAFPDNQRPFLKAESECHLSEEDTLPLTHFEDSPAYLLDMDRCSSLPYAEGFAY
# In short: as §1
# HSF1 = HSF1 (Homo sapiens, UniProt Q00613 1-529); settings: protein: recombinant; tags: N-terminal GST; chain copies: 3; dsDNA, one strand shown
# Chain of HSF1 (Q00613 whole entry): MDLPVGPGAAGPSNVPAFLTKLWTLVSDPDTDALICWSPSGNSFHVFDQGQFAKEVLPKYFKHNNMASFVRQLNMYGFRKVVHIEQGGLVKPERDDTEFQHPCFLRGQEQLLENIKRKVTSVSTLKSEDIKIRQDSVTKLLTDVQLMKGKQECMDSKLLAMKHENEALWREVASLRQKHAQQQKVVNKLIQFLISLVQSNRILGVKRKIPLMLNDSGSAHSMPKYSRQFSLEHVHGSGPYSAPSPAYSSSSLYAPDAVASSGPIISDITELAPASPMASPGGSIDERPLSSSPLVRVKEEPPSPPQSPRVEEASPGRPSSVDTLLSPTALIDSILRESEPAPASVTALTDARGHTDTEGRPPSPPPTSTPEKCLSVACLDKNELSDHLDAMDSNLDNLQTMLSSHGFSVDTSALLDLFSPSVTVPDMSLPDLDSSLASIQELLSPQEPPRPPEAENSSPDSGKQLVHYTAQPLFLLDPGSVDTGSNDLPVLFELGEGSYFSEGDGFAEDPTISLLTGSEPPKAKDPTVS
# In short: as §1
# SPIC = biological target: T2, SPIC (Homo sapiens, UniProt Q8N5J4 1-248); settings: protein: recombinant; tags: N-terminal GST; dsDNA, one strand shown
# T2 sequence: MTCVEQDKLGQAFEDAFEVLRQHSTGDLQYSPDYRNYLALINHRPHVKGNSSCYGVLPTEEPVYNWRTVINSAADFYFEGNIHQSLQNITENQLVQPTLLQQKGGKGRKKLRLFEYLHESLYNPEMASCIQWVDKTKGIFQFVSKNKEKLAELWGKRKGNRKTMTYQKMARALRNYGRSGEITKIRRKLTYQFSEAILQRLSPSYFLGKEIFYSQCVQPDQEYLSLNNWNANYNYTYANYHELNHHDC
# In short: as §1
# ELF4 = ELF4 (Homo sapiens, UniProt Q99607 1-663); settings: protein: recombinant; tags: N-terminal GST; dsDNA, one strand shown
# Chain of ELF4 (Q99607 whole entry): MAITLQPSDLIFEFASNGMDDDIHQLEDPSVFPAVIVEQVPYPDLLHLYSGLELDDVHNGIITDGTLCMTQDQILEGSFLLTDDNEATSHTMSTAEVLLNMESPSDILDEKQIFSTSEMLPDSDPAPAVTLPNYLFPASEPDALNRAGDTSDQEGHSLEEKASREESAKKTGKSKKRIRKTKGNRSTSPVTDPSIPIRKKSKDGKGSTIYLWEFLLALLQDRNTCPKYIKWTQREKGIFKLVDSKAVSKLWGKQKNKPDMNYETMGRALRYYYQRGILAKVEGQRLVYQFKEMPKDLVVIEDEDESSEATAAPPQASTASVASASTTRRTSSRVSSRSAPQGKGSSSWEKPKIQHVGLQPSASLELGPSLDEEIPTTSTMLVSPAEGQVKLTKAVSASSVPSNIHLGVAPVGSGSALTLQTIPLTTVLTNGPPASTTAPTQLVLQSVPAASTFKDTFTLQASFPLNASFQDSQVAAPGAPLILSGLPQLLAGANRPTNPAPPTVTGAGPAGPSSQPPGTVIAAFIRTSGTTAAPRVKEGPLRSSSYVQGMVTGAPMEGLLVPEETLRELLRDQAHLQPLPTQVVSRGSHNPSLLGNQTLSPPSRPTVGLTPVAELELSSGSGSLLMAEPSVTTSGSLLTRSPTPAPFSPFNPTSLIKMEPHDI
# In short: as §1
# ELK4 = biological target: T3, ELK4 (Homo sapiens, UniProt P28324-2 1-405); settings: protein: recombinant; tags: N-terminal GST; dsDNA, one strand shown
# T3 sequence: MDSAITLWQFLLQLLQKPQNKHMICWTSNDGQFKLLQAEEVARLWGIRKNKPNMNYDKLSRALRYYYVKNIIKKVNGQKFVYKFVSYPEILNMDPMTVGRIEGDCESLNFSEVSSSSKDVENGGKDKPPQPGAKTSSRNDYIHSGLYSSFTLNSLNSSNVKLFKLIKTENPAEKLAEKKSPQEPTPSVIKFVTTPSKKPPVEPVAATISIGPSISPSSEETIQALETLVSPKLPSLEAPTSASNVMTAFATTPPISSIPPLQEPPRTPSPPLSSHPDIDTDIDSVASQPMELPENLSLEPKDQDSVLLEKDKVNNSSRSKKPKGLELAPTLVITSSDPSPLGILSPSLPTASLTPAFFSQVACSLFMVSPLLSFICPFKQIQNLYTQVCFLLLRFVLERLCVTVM
# In short: as §1
# ETV2 = biological target: T4, ETV2 (Homo sapiens, UniProt O00321 1-342); settings: protein: recombinant; tags: N-terminal GST; dsDNA, one strand shown
# T4 sequence: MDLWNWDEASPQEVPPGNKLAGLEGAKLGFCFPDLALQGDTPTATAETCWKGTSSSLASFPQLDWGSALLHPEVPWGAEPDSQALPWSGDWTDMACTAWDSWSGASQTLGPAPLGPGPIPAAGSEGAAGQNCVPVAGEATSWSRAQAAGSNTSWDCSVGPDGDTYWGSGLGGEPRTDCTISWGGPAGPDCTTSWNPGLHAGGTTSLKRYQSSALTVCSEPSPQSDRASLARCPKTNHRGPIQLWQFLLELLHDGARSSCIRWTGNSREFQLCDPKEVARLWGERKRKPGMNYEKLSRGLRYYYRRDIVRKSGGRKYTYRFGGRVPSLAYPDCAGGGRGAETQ
# In short: as §1
# ELF3 = biological target: T5, ELF3 (Homo sapiens, UniProt P78545 1-371); settings: protein: recombinant; tags: N-terminal GST; dsDNA, one strand shown
# T5 sequence: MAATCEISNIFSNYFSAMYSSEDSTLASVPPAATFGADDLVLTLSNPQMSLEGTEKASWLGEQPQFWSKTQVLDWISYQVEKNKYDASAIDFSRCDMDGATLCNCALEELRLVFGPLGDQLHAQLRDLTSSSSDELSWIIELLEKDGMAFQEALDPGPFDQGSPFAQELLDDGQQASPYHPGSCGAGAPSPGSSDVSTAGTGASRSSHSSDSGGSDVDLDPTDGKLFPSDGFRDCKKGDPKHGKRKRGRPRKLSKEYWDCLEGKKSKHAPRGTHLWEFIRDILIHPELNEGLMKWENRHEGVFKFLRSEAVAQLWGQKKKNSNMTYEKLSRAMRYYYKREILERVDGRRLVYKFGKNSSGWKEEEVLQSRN
# In short: as §1
# CRX = CRX (Homo sapiens, UniProt O43186 1-299); settings: protein: recombinant; tags: N-terminal GST; dsDNA, one strand shown
# Chain of CRX (O43186 whole entry): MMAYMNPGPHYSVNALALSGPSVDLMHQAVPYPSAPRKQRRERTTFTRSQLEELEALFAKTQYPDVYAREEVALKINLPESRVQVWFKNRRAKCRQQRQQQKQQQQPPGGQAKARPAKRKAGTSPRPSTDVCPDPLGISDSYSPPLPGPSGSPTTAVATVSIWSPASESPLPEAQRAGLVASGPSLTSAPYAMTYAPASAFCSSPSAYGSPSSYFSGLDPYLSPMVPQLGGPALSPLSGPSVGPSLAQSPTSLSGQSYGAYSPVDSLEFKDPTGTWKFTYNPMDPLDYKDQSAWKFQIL
# In short: as §1
sequence,measurement,setting,value
CTGGTT,binding signal,FEV,"1.19 fold enrichment (6-mer frequency, TF over GST control)"
same,binding signal,ETV5,"1.36 fold enrichment (6-mer frequency, TF over GST control)"
same,binding signal,HSF1,"1.24 fold enrichment (6-mer frequency, TF over GST control)"
same,binding signal,SPIC,"1.43 fold enrichment (6-mer frequency, TF over GST control)"
same,binding signal,ELF4,"1.33 fold enrichment (6-mer frequency, TF over GST control)"
same,binding signal,ELK4,"1.46 fold enrichment (6-mer frequency, TF over GST control)"
same,binding signal,ETV2,"1.2 fold enrichment (6-mer frequency, TF over GST control)"
same,binding signal,ELF3,"1.22 fold enrichment (6-mer frequency, TF over GST control)"
same,binding signal,CRX,"1.22 fold enrichment (6-mer frequency, TF over GST control)"
